Source: PubChem BioAssay AID1159580 (chemical genetic matrix, 2015)
Hit rate of the full screen: of about 5,500 compounds, about 2,000 (36%) were called active. About 18% were inconclusive and are not listed. No stated cut-off is given here; in the data, active means normalized growth mostly below about 0.91 (no sharp cut-off); inconclusive means no clear call, values can overlap the other calls; inactive means mostly above about 0.92. This is one part of the list.

Test: chemical genetic growth profiling, strain panel (AID 1159580);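 further: tested at 20 µM; growth read once vehicle control cultures reached saturation at 30 °C; 1 = growth at the plate median or of vehicle wells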
Settings: growth OD

Measured: normalized growth

OCc1ccccc1O[C@@H]1O[C@H](CO)[C@@H](O)[C@H](O)[C@H]1O
inactive: S. cerevisiae deletion strains, locus YJR066W, strain TOR1, stronger effect = lower value 0.94 | S. cerevisiae deletion strains, locus YKL009W, strain mrt4, stronger effect = lower value 1.01 | S. cerevisiae deletion strains, locus YKL068W, stronger effect = lower value 0.98 | S. cerevisiae deletion strains, locus YKL085W, strain MDH1 (second series), stronger effect = lower value 0.973 | S. cerevisiae deletion strains, locus YKL085W, strain MDH1, stronger effect = lower value 0.973 | S. cerevisiae deletion strains, locus YKL160W, strain elf1, stronger effect = lower value 0.993 | S. cerevisiae deletion strains, locus YKL190W, strain CNB1, stronger effect = lower value 0.988 | S. cerevisiae deletion strains, locus YKR001C, strain vps1, stronger effect = lower value 0.985 | S. cerevisiae deletion strains, locus YKR026C, strain gcn3, stronger effect = lower value 1 | S. cerevisiae deletion strains, locus YKR091W, strain srl3, stronger effect = lower value 0.994 | S. cerevisiae deletion strains, locus YLL001W, strain dnm1, stronger effect = lower value 0.975 | S. cerevisiae deletion strains, locus YLL026W, stronger effect = lower value 0.999 | S. cerevisiae deletion strains, locus YLL041C, strain sdh2, stronger effect = lower value 0.991 | S. cerevisiae deletion strains, locus YLR027C, strain aat2, stronger effect = lower value 1 | S. cerevisiae deletion strains, locus YLR039C, strain RIC1, stronger effect = lower value 0.936 | S. cerevisiae deletion strains, locus YLR058C, strain SHM2, stronger effect = lower value 0.978 | S. cerevisiae deletion strains, locus YLR102C, strain apc9, stronger effect = lower value 0.99 | S. cerevisiae deletion strains, locus YLR113W, strain HOG1, stronger effect = lower value 1.01 | S. cerevisiae deletion strains, locus YLR221C, strain rsa3, stronger effect = lower value 0.991 | S. cerevisiae deletion strains, locus YLR258W, strain gsy2, stronger effect = lower value 0.977 | S. cerevisiae deletion strains, locus YLR262C, strain YPT6 (second series), stronger effect = lower value 0.997 | S. cerevisiae deletion strains, locus YLR262C, strain YPT6, stronger effect = lower value 0.929 | S. cerevisiae deletion strains, locus YLR268W, strain sec22, stronger effect = lower value 0.979 | S. cerevisiae deletion strains, locus YLR320W, strain mms22, stronger effect = lower value 0.999 | S. cerevisiae deletion strains, locus YLR330W, strain CHS5, stronger effect = lower value 0.989 | S. cerevisiae deletion strains, locus YLR342W, strain FKS1 (second series), stronger effect = lower value 1.06 | S. cerevisiae deletion strains, locus YLR342W, strain FKS1, stronger effect = lower value 0.995 | S. cerevisiae deletion strains, locus YLR357W, strain rsc2, stronger effect = lower value 1.02 | S. cerevisiae deletion strains, locus YLR370C, strain arc18, stronger effect = lower value 0.98 | S. cerevisiae deletion strains, locus YLR371W, strain rom2, stronger effect = lower value 0.994 | S. cerevisiae deletion strains, locus YLR384C, strain iki3, stronger effect = lower value 0.989 | S. cerevisiae deletion strains, locus YLR418C, strain cdc73, stronger effect = lower value 1.02 | S. cerevisiae deletion strains, locus YML016C, strain PPZ1, stronger effect = lower value 0.988 | S. cerevisiae deletion strains, locus YML032C, strain rad52, stronger effect = lower value 0.993 | S. cerevisiae deletion strains, locus YML120C, strain ndi1, stronger effect = lower value 1 | S. cerevisiae deletion strains, locus YML124C, strain tub3, stronger effect = lower value 0.992 | S. cerevisiae deletion strains, locus YMR058W, strain fet3, stronger effect = lower value 0.999 | S. cerevisiae deletion strains, locus YMR078C, strain ctf18, stronger effect = lower value 0.987 | S. cerevisiae deletion strains, locus YMR125W, strain sto1, stronger effect = lower value 0.976 | S. cerevisiae deletion strains, locus YMR129W, stronger effect = lower value 1 | S. cerevisiae deletion strains, locus YMR205C, strain PFK2, stronger effect = lower value 1.01 | S. cerevisiae deletion strains, locus YMR223W, strain ubp8, stronger effect = lower value 1.05 | S. cerevisiae deletion strains, locus YMR231W, strain pep5, stronger effect = lower value 0.992 | S. cerevisiae deletion strains, locus YMR263W, strain SAP30, stronger effect = lower value 0.992 | S. cerevisiae deletion strains, locus YMR307W, strain GAS1, stronger effect = lower value 1.06 | S. cerevisiae deletion strains, locus YNL067W, strain RPL9B, stronger effect = lower value 0.968 | S. cerevisiae deletion strains, locus YNL071W, strain lat1, stronger effect = lower value 0.999 | S. cerevisiae deletion strains, locus YNL153C, strain GIM3, stronger effect = lower value 0.951 | S. cerevisiae deletion strains, locus YNL183C, strain NPR1, stronger effect = lower value 0.944 | S. cerevisiae deletion strains, locus YNL209W, strain ssb2, stronger effect = lower value 0.974 | S. cerevisiae deletion strains, locus YNL233W, strain BNI4, stronger effect = lower value 0.974 | S. cerevisiae deletion strains, locus YNL248C, strain rpa49, stronger effect = lower value 0.986 | S. cerevisiae deletion strains, locus YNL250W, strain rad50, stronger effect = lower value 0.99 | S. cerevisiae deletion strains, locus YNL271C, strain bni1, stronger effect = lower value 0.98 | S. cerevisiae deletion strains, locus YNL298W, strain CLA4, stronger effect = lower value 0.994 | S. cerevisiae deletion strains, locus YNL307C, strain MCK1, stronger effect = lower value 0.986 | S. cerevisiae deletion strains, locus YNL322C, strain KRE1 (second series), stronger effect = lower value 0.997 | S. cerevisiae deletion strains, locus YNL322C, strain KRE1, stronger effect = lower value 0.991 | S. cerevisiae deletion strains, locus YNR049C, strain mso1, stronger effect = lower value 0.978 | S. cerevisiae deletion strains, locus YNR052C, strain pop2, stronger effect = lower value 0.998 | S. cerevisiae deletion strains, locus YOL006C, strain TOP1, stronger effect = lower value 0.957 | S. cerevisiae deletion strains, locus YOL012C, strain htz1 1.27 | S. cerevisiae deletion strains, locus YOL147C, strain pex11, stronger effect = lower value 1 | S. cerevisiae deletion strains, locus YOR001W, strain rrp6, stronger effect = lower value 0.998 | S. cerevisiae deletion strains, locus YOR061W, strain CKA2, stronger effect = lower value 0.956 | S. cerevisiae deletion strains, locus YOR069W, strain VPS5, stronger effect = lower value 0.995 | S. cerevisiae deletion strains, locus YOR070C, strain gyp1, stronger effect = lower value 0.995 | S. cerevisiae deletion strains, locus YOR080W, strain dia2, stronger effect = lower value 0.991 | S. cerevisiae deletion strains, locus YOR083W, strain WHI5, stronger effect = lower value 0.999 | S. cerevisiae deletion strains, locus YOR106W, strain vam3, stronger effect = lower value 0.977 | S. cerevisiae deletion strains, locus YOR136W, strain idh2, stronger effect = lower value 0.988 | S. cerevisiae deletion strains, locus YOR144C, strain elg1, stronger effect = lower value 0.99 | S. cerevisiae deletion strains, locus YOR184W, strain ser1, stronger effect = lower value 0.991 | S. cerevisiae deletion strains, locus YOR231W, strain MKK1, stronger effect = lower value 1.01 | S. cerevisiae deletion strains, locus YOR265W, strain rbl2, stronger effect = lower value 1 | S. cerevisiae deletion strains, locus YOR270C, strain vph1, stronger effect = lower value 0.918 | S. cerevisiae deletion strains, locus YOR290C, strain snf2, stronger effect = lower value 0.99 | S. cerevisiae deletion strains, locus YOR316C, strain cot1, stronger effect = lower value 0.975 | S. cerevisiae deletion strains, locus YPL051W, strain arl3, stronger effect = lower value 0.98 | S. cerevisiae deletion strains, locus YPL078C, strain atp4, stronger effect = lower value 0.992 | S. cerevisiae deletion strains, locus YPL106C, strain sse1, stronger effect = lower value 0.991 | S. cerevisiae deletion strains, locus YPL240C, strain hsp82, stronger effect = lower value 0.985 | S. cerevisiae deletion strains, locus YPL241C, strain CIN2, stronger effect = lower value 0.994 | S. cerevisiae deletion strains, locus YPL256C, strain CLN2, stronger effect = lower value 1.03 | S. cerevisiae deletion strains, locus YPR119W, strain clb2, stronger effect = lower value 0.98 | S. cerevisiae deletion strains, locus YPR141C, strain kar3, stronger effect = lower value 0.973 | S. cerevisiae deletion strains, locus YPR163C, strain tif3, stronger effect = lower value 0.992 | S. cerevisiae deletion strains, locus YPR167C, strain met16, stronger effect = lower value 0.997 | S. cerevisiae deletion strains, strain wtn01, stronger effect = lower value 1.01 | S. cerevisiae strains, strain wild type, stronger effect = lower value 0.979
